Experimental data as given in PubChem BioAssay AID1159580 (chemical genetic matrix, 2015).
Among all 5,500 compounds or so, about 2,000 (36%) were called active. Roughly 18% stayed inconclusive and do not appear here. No stated cut-off is given here; in the data, active means normalized growth mostly below about 0.91 (no sharp cut-off); inconclusive means no clear call, values can overlap the other calls; inactive means mostly above about 0.92. This is one part of the list.

Experiment: chemical genetic growth profiling, strain panel (AID 1159580);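 further: tested at 20 µM; growth read once vehicle control cultures reached saturation at 30 °C; 1 = growth at the plate median or of vehicle wells; lower values mean less growth of the strain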
Details: S. cerevisiae deletion strains, growth OD
[1] = locus YCL061C, strain MRC1, active compounds read low
[2] = locus YHR030C, strain SLT2, active compounds read low
[3] = locus YHR079C, strain IRE1, active compounds read low
[4] = locus YJL095W, strain BCK1, active compounds read low
[5] = locus YJR066W, strain TOR1, active compounds read low
[6] = locus YLR113W, strain HOG1, active compounds read low
[7] = locus YNL183C, strain NPR1, active compounds read low
[8] = locus YOR231W, strain MKK1, active compounds read low
[9] = locus YPL256C, strain CLN2, active compounds read low
[10] = locus YDL101C, strain DUN1, active compounds read low

Measured: normalized growth

CC(C)NCC(O)COc1ccc(COCCOC(C)C)cc1 (configuration not stated)
inactive: locus YAL021C, strain ccr4, active compounds read low 1 | locus YAL026C, strain drs2, active compounds read low 1.01 | locus YAL030W, strain snc1, active compounds read low 0.998 | locus YBL061C, strain skt5, active compounds read low 0.997 | locus YBR009C, strain hhf1, active compounds read low 0.998 | locus YBR023C, strain chs3, active compounds read low 0.998 | locus YBR171W, strain sec66, active compounds read low 1 | locus YBR231C, strain swc5, active compounds read low 1 | locus YBR279W, strain paf1, active compounds read low 1 | locus YCL011C, strain gbp2, active compounds read low 1.01 | locus YCL016C, strain dcc1, active compounds read low 0.999 | [1] 1 | locus YCL069W, strain vba3, active compounds read low 1 | locus YCR088W, strain abp1, active compounds read low 0.997 | locus YDL005C, strain med2, active compounds read low 1 | locus YDL040C, strain nat1, active compounds read low 1 | locus YDR001C, strain nth1, active compounds read low 1.01 | locus YDR069C, strain doa4, active compounds read low 1.02 | locus YDR137W, strain rgp1, active compounds read low 1.02 | locus YDR159W, strain sac3, active compounds read low 0.979 | locus YDR195W, strain ref2 0.97 | locus YDR297W, strain sur2, active compounds read low 1.01 | locus YDR334W, strain swr1, active compounds read low 1 | locus YDR335W, strain msn5, active compounds read low 1 | locus YDR392W, strain spt3, active compounds read low 0.947 | locus YEL003W, strain gim4, active compounds read low 1 | locus YEL037C, strain rad23, active compounds read low 1.02 | locus YEL061C, strain CIN8 (second series), active compounds read low 1 | locus YER015W, strain faa2, active compounds read low 0.995 | locus YER016W, strain bim1, active compounds read low 0.988 | locus YER111C, strain swi4, active compounds read low 1 | locus YER155C, strain BEM2 (second series), active compounds read low 1 | locus YFR010W, strain ubp6, active compounds read low 1.03 | locus YGL167C, strain pmr1, active compounds read low 1.01 | locus YGL173C, strain kem1, active compounds read low 1 | locus YGL227W, strain vid30, active compounds read low 1 | locus YGL240W, strain doc1, active compounds read low 1 | locus YGL253W, strain hxk2, active compounds read low 0.999 | locus YHR013C, strain ard1, active compounds read low 0.995 | locus YHR027C, strain rpn1, active compounds read low 0.999 | [2] 1.04 | [3] 1.05 | locus YHR142W, strain chs7, active compounds read low 1.01 | locus YJL092W, strain hpr5, active compounds read low 0.994 | locus YJL095W, strain BCK1 (second series), active compounds read low 1 | [4] 0.976 | locus YJL115W, strain asf1, active compounds read low 0.999 | locus YJL129C, strain trk1, active compounds read low 1 | locus YJL154C, strain vps35, active compounds read low 1.01 | locus YJL164C, strain tpk1, active compounds read low 1.01 | locus YJL166W, strain qcr8, active compounds read low 1.01 | locus YJL187C, strain SWE1, active compounds read low 1.01 | [5] 0.987 | locus YKL160W, strain elf1, active compounds read low 1 | locus YKR026C, strain gcn3, active compounds read low 0.986 | locus YKR091W, strain srl3, active compounds read low 1 | locus YLL001W, strain dnm1, active compounds read low 0.983 | locus YLL026W, active compounds read low 0.998 | locus YLL041C, strain sdh2, active compounds read low 1 | locus YLR027C, strain aat2, active compounds read low 0.998 | [6] 0.984 | locus YLR221C, strain rsa3, active compounds read low 1.01 | locus YLR258W, strain gsy2, active compounds read low 0.999 | locus YLR262C, strain YPT6 (second series), active compounds read low 1.01 | locus YLR320W, strain mms22, active compounds read low 0.999 | locus YLR342W, strain FKS1, active compounds read low 1 | locus YLR357W, strain rsc2, active compounds read low 0.982 | locus YLR370C, strain arc18, active compounds read low 1 | locus YLR384C, strain iki3, active compounds read low 0.999 | locus YML120C, strain ndi1, active compounds read low 0.984 | locus YMR058W, strain fet3, active compounds read low 1.01 | locus YMR125W, strain sto1, active compounds read low 0.994 | locus YMR129W, active compounds read low 1 | locus YMR205C, strain PFK2, active compounds read low 0.981 | locus YMR231W, strain pep5, active compounds read low 0.998 | locus YNL071W, strain lat1, active compounds read low 1.01 | [7] 0.996 | locus YNL209W, strain ssb2, active compounds read low 1 | locus YNL248C, strain rpa49, active compounds read low 0.999 | locus YNL322C, strain KRE1 (second series), active compounds read low 0.987 | locus YNR049C, strain mso1, active compounds read low 1 | locus YOR001W, strain rrp6, active compounds read low 1 | locus YOR070C, strain gyp1, active compounds read low 1.01 | locus YOR080W, strain dia2, active compounds read low 0.997 | locus YOR083W, strain WHI5, active compounds read low 1 | locus YOR106W, strain vam3, active compounds read low 1.01 | [8] 1.03 | locus YOR265W, strain rbl2, active compounds read low 1.03 | locus YOR270C, strain vph1, active compounds read low 1.01 | locus YOR290C, strain snf2, active compounds read low 1 | locus YPL051W, strain arl3, active compounds read low 1 | locus YPL078C, strain atp4, active compounds read low 1.01 | locus YPL106C, strain sse1, active compounds read low 1 | locus YPL240C, strain hsp82, active compounds read low 1.01 | [9] 1.03

O=c1[nH]cnc2ccsc12
inactive: locus YAL013W, strain DEP1, active compounds read low 1.01 | locus YBR229C, strain ROT2, active compounds read low 1.02 | [1] 0.998 | [10] 1 | locus YDR150W, strain NUM1, active compounds read low 1.03 | locus YEL061C, strain CIN8, active compounds read low 1.02 | locus YGR078C, strain PAC10, active compounds read low 0.998 | [2] 1.05 | locus YHR087W, strain rtc3, active compounds read low 1 | locus YJR043C, strain POL32, active compounds read low 0.996 | locus YJR075W, strain HOC1, active compounds read low 1.03 | locus YLR039C, strain RIC1, active compounds read low 0.985 | locus YLR058C, strain SHM2 (second series), active compounds read low 1.03 | locus YLR085C, strain ARP6, active compounds read low 1.04 | locus YLR262C, strain YPT6, active compounds read low 0.982 | locus YML094W, strain GIM5, active compounds read low 1.03 | locus YMR219W, strain ESC1, active compounds read low 1.01 | locus YMR263W, strain SAP30, active compounds read low 1.04 | locus YNL128W, strain TEP1, active compounds read low 1.02 | locus YNL153C, strain GIM3, active compounds read low 1.02 | locus YNL298W, strain CLA4 (second series), active compounds read low 1.01 | locus YNL322C, strain KRE1, active compounds read low 0.993 | locus YNR030W, strain Alg12, active compounds read low 1.01 | locus YPL055C, strain LGE1, active compounds read low 1.09 | locus YPL241C, strain CIN2, active compounds read low 1.02 | locus YPR135W, strain CTF4, active compounds read low 1.34

Clc1ccc(SCc2ccsc2-c2ncns2)cc1
inactive: locus YAR019C, strain CDC15, active compounds read low 0.98 | locus YBL105C, strain PKC1, active compounds read low 0.968 | locus YBR135W, strain CKS1, active compounds read low 0.967 | locus YBR136W, strain MEC1, active compounds read low 0.968 | locus YBR160W, strain CDC28, active compounds read low 0.975 | locus YDL017W, strain CDC7, active compounds read low 0.97 | locus YDL028C, strain MPS1, active compounds read low 0.971 | [10] 0.954 | locus YDL108W, strain KIN28, active compounds read low 0.967 | locus YDL132W, strain cdc53, active compounds read low 0.968 | locus YDL214C, strain PRR2, active compounds read low 0.965 | locus YDR052C, strain DBF4, active compounds read low 0.976 | locus YDR054C, strain cdc34, active compounds read low 0.964 | locus YDR226W, strain ADK1, active compounds read low 0.968 | locus YDR477W, strain SNF1, active compounds read low 0.951 | locus YER123W, strain YCK3, active compounds read low 0.897 | locus YER133W, strain GLC7, active compounds read low 0.961 | locus YFL009W, strain cdc4, active compounds read low 0.964 | locus YFL029C, strain CAK1, active compounds read low 0.969 | locus YFR003C, strain YPI1, active compounds read low 0.967 | locus YFR019W, strain FAB1, active compounds read low 0.906 | locus YFR028C, strain CDC14, active compounds read low 0.96 | locus YGR040W, strain KSS1, active compounds read low 0.946 | locus YGR052W, strain FMP48, active compounds read low 1.04 | locus YGR092W, strain DBF2, active compounds read low 0.914 | [2] 0.933 | [3] 0.958 | locus YHR082C, strain KSP1, active compounds read low 1 | locus YHR205W, strain SCH9, active compounds read low 0.923 | locus YIL147C, strain SLN1, active compounds read low 0.973 | [4] 0.972 | locus YJL128C, strain PBS2, active compounds read low 0.961 | locus YJL157C, strain FAR1, active compounds read low 0.963 | locus YJR016C, strain ILV3, active compounds read low 0.977 | locus YJR066W, strain TOR1 (second series), active compounds read low 0.933 | [5] 0.955 | locus YKL048C, strain ELM1, active compounds read low 0.971 | locus YKL067W, strain YNK1, active compounds read low 0.972 | locus YKL101W, strain HSL1, active compounds read low 0.976 | locus YKL193C, strain SDS22, active compounds read low 0.969 | locus YKL203C, strain TOR2, active compounds read low 0.992 | [6] 0.923 | locus YLR133W, strain CKI1, active compounds read low 0.973 | locus YLR403W, strain SFP1, active compounds read low 0.927 | locus YML070W, strain DAK1, active compounds read low 0.963 | locus YMR001C, strain CDC5, active compounds read low 0.968 | locus YMR205C, strain PFK2 (second series), active compounds read low 0.955 | locus YMR277W, strain FCP1, active compounds read low 0.973 | locus YNL006W, strain LST8, active compounds read low 0.969 | locus YNL020C, strain ARK1, active compounds read low 0.975 | locus YNL161W, strain CBK1, active compounds read low 0.972 | [7] 0.947 | locus YNL207W, strain RIO2, active compounds read low 0.981 | locus YNL222W, strain SSU72, active compounds read low 0.977 | locus YNL307C, strain MCK1 (second series), active compounds read low 0.948 | locus YOL078W, strain AVO1, active compounds read low 0.975 | locus YOL136C, strain PFK27, active compounds read low 0.966 | locus YOR061W, strain CKA2, active compounds read low 0.947 | locus YOR119C, strain RIO1, active compounds read low 0.958 | [8] 0.964 | locus YOR329C, strain SCD5, active compounds read low 0.975 | locus YPL031C, strain PHO85, active compounds read low 0.947 | locus YPL153C, strain RAD53, active compounds read low 0.958 | locus YPL204W, strain HRR25, active compounds read low 0.934 | locus YPL209C, strain IPL1, active compounds read low 0.972 | [9] 0.916 | locus YPR025C, strain CCL1, active compounds read low 0.968 | locus YPR106W, strain ISR1, active compounds read low 0.977 | locus YPR111W, strain DBF20, active compounds read low 0.971 | strain NNK1, active compounds read low 0.974 | strain TSCII, active compounds read low 0.968
